Results published in PubChem BioAssay AID651965 (National Center for Advancing Translational Sciences (NCATS), 2013).
Out of some 340,000 compounds screened, about 6,400 (1.9%) were called active. Not shown: some 4% with an inconclusive outcome. What follows is part of a selection rich in actives, with near analogues and random picks from the rest. Unmarked numbers belong to inactive results. The call rests on the fitted dose curve; in most records, active means well fitted falling curve with a large enough effect; inconclusive means small, poorly fitted or top-dose-only effect; inactive means no such curve, though single readings can be large or run the other way.

Molecular target: ATP-dependent Clp protease proteolytic subunit (Bacillus subtilis (strain 168)) (UniProt P80244)
Test: qHTS Assay for Activators of ClpP; further: the source files actives as falling curves though it sought activators and does not explain the sign; nearly all actives have a fitted effect of over 65% in size
Conditions: purified B. subtilis ClpP, FRET peptide cleavage, 20 min; series mostly up to 57.5 µM; activity change, negative = active: at the top concentration
Description: The Clp protease proteolytic subunit (ClpP) is the core unit of the Clp complex belonging to the peptidase family S14 that hydrolyzes protein into small peptides in the presence of ATP and magnesium. It is ubiquitously expressed and is the major protease in bacteria. […] Unlike common antibiotics that simply interfere with the essential enzyme activity, ADEP binding activates the ClpP core in the absence of the regulatory Clp-ATPases leading to uncontrolled proteolysis and eventually cell death. Activators binding to the docking site on ClpP can also block formation of the ClpXP and ClpA/C-P holoenzyme complexes interfering with the normal biological functions of ClpP and thus have the potential to become new anti-microbials.
To identify activators of ClpP, a FRET based quenching reversal assay was developed using a purified B. subtilis ClpP and a decapeptide substrate (FRET-FV). The FRET-FV is tagged with a fluorescent molecule amino benzoic acid (donor) at the N-terminus and a nitrotyrosine quencher (acceptor) at the C-terminus. FRET-FV cleaves upon activation of ClpP with ADEP treatement and reverses the quenching effect of the nitrotyrosine causing an increase in fluorescence emission signal at 430nm. This assay was used to screen the Molecular Libraries Small Molecule Repository (MLSMR).
NIH Molecular Libraries Probe Production Centers Network [MLPCN]
NIH Chemical Genomics Center [NCGC]
Assay Submitter (PI): Michael Maurizi, National Cancer Institute
Two and a half microL/well of purified enzyme solution (final concentrations 10 microg/mL B. subtilis ClpP in 100 mM Tris/HCl pH8, 100 mM KCl, 0.05% low protease BSA, 2.5% glycerol, 0.01% Tween-20 buffer) was dispensed into 1536-well assay plates (Greiner, black solid, medium-binding plates) with Aurora Discovery BioRAPTR Flying Reagent Dispenser (FRD, Beckton-Dickenson). Compound solution (23 nL) was transferred to the assay plate using Kalypsys pin tool equipped with a 1536-pin tool. […] FRET signals at time 0 and after 20 min room temperature incubation were obtained using the PerkinElmer Envision plate reader with 320nm excitation and 430nm emission filters. Delta FRET value (Time 20 - Time 0) was calculated and normalized to the delta FRET value of positive control ADEP (5.8 microM final concentration) and negative control DMSO and no enzyme wells.

For O=C(Nc1ccccc1-c1nnn(CC(=O)N2CCCc3ccccc32)n1)c1cccc(Cl)c1, the Potency was 20 µM (active).
For Cc1ccc(S(=O)(=O)NNC(=O)Nc2cccc3ccccc23)cc1, the Potency was 14.1 µM (active).
For COc1ccc(/C=N/NC(=O)c2ccc(Cl)cc2)cc1COC(C)=O, the Potency was 25.1 µM (active).
For Cc1cc(NC(=O)Cn2nc(C(F)(F)F)c3c2CCCC3)no1, the Potency was 28.2 µM (active).
CC(C)(C)NC(=O)COc1ccc(CNc2ccc3[nH]c(=O)[nH]c3c2)cc1 was tested, and the Potency was 22.4 µM (active).
With CCn1c2ccccc2c2cc(NC(=O)C/C(C)=N/NC(=O)c3ccccc3N)ccc21 the Potency was 14.1 µM (active).
In the case of CCc1ccc(-c2cc(C(=O)NN3CCN(C)CC3)c3ccccc3n2)cc1, the Potency is reported as 31.6 µM (active).
For C=C(C)CSc1nc(N)c2c3c(sc2n1)CCC3, the Potency was 12.6 µM (active).
With Cc1cc(NC(=O)CN2CCCC(C)C2)n(-c2nc3ccccc3s2)n1 (stereo not drawn) the Potency was 17.8 µM (active).
For CCOC(=O)c1cc(C#N)c(N2CCCCC2)nc1-c1ccccc1, the Potency was 28.2 µM (active).

First: O=C(Nc1ccccc1-c1nnn(CC(=O)N2CCN(c3ccccc3)CC2)n1)c1cccs1
Second: CCOC(=O)c1c(N)nn(C(=O)c2ccccc2)c1-c1ccccc1
The “activity change, negative = active” value of the first is lower: -19.7% for the first, -1.6% for the second.

Compared with COC(=O)[C@]12CCCCC=C1N(Cc1ccc3c(c1)OCO3)C(=O)[C@H](CC(=O)NCc1cccs1)C2, CCOC(=O)[C@]12CCC=C1N(Cc1ccccc1)C(=O)[C@H](CC(=O)N1CCCC1)C2 is lower in “activity change, negative = active” value: -1.48% for the first, -2.23% for the second.

Going from CCCCCCCCN1C(=O)[C@H](CC(=O)NCC23CC4CC(CC(C4)C2)C3)C[C@@]2(C(=O)OC)CCCCC=C12 to COC(=O)[C@@]12C[C@@H](CC(=O)NCCCCc3ccccc3)C(=O)N(Cc3ccccc3)C1=CCC(C)(C)C2, the “activity change, negative = active” value falls from -1.46% to -1.89%.

First: O=C(Nc1cccc2ccccc12)NC1CC1
Second: Cc1ccc(-c2cc(C(=O)NC3CCN(Cc4ccccc4)CC3)c3ccccc3n2)cc1
The “activity change, negative = active” value of the first is higher: 3.85% for the first, -0.514% for the second.

First: COc1ccc(C(=O)NNS(=O)(=O)c2ccc(C)cc2)cc1
Second: COc1ccc(-c2nc(=N)sn2-c2ccccc2)cc1
The “activity change, negative = active” value of the first is lower: -7.98% for the first, -2.14% for the second.

Compared with COc1cc(/C=N/NC(=O)CNC(=O)c2ccncc2)ccc1OC(C)=O, COc1cccc(OCc2cc(/C=N/NC(=O)c3nc(Cl)c(Cl)c(N)c3Cl)ccc2OC)c1 is lower in “activity change, negative = active” value: -0.766% for the first, -23.6% for the second.

First: CC(=O)NC(c1ccccc1)c1nc(-c2ccccc2C)cs1 (stereo not drawn)
Second: CC(=O)c1ccc(Nc2nc(C(N)c3ccccc3Cl)cs2)cc1 (stereo not drawn)
The “activity change, negative = active” value of the first is higher: -4.42% for the first, -11.1% for the second.

Compared with NS(=O)(=O)c1ccc(NC(=O)CSc2nnc3c(n2)[nH]c2ccccc23)cc1, C/C(CC(=O)Nc1ccc(N(C)C)cc1)=N\NC(=O)c1ccccc1F is lower in “activity change, negative = active” value: 1.35% for the first, -2.45% for the second.

First: O=C(Cn1nc(C(F)(F)F)c2c1CCC2)NCc1ccc(F)cc1
Second: O=C(Cn1nc(C(F)(F)F)c2c1CCCC2)Nc1ccc(Cl)cc1
The “activity change, negative = active” value of the first is lower: -1.32% for the first, -1.07% for the second.

First: COc1ccc(C(=O)OCC(=O)Nc2ccc3[nH]c(=O)[nH]c3c2)c(OC)c1OC
Second: CCn1c2ccccc2c2cc(NC(=O)COc3ccc(C)cc3C)ccc21
The “activity change, negative = active” value of the first is higher: -5.3% for the first, -24.8% for the second.

Compared with COC(=O)c1ccc(OCC(=O)NC(C)(C)C)cc1, Cc1nc2c(OCC(=O)C(C)(C)C)cccn2c1N(C)Cc1cccs1 is lower in “activity change, negative = active” value: 1.7% for the first, -7.89% for the second.

Compared with Cc1ccc([C@H]2N[C@]3(CCCN(Cc4ccccc4)C3=O)[C@H]3C(=O)N(Cc4ccccc4)C(=O)[C@@H]23)cc1, CCOC(=O)[C@H]1Nc2ccc(Cl)cc2[C@@H]2[C@H]1C1CC(c3ccccc31)N2C(=O)OCc1ccccc1 (stereo partly drawn) is lower in “activity change, negative = active” value: 1.37% for the first, -6.04% for the second.

Compared with COc1ccc(-c2cc(C(=O)NCCCN3CCCC3=O)c3ccccc3n2)cc1OC, CCOc1ccc2nc(N3CCCN(C(=O)Nc4ccccc4C)CC3)c(C#N)cc2c1 is higher in “activity change, negative = active” value: -6.41% for the first, -2.23% for the second.

First: COCCNc1nc(NCc2ccc(NC(C)=O)cc2)c2sccc2n1
Second: CCCCCc1c(-c2cccc(Br)c2)ncn1CCc1ccccc1OC
The “activity change, negative = active” value of the first is higher: -15.9% for the first, -26.2% for the second.

Going from COc1c(C)cc(C(O)c2ncc(-c3cccc(C(F)(F)F)c3)[nH]2)cc1C (stereo not drawn) to CCC(c1nnnn1-c1ccc2c(c1)OCCO2)N1CCN(c2ccc(C(F)(F)F)cn2)CC1 (stereo not drawn), the “activity change, negative = active” value rises from -7.79% to -0.91%.

First: CC(C)(C)C1CCc2c(sc3nc(SCC(N)=O)nc(N)c23)C1 (stereo not drawn)
Second: CCc1nc(N2CCN(C(C)=O)CC2)c2c3c(sc2n1)CCCC3
The “activity change, negative = active” value of the first is lower: -15.5% for the first, -4.18% for the second.

Going from C[C@H]1CN([C@@H](C)CO)C(=O)c2cc(C3=CCCCC3)cnc2O[C@@H]1CN(C)C(=O)Cc1ccccc1 to O=C(NCc1cccnc1)c1cc(C2CCCN(C(=O)CCCc3ccccc3)C2)on1 (stereo not drawn), the “activity change, negative = active” value rises from -5.72% to 1.82%.

Compared with Cc1[nH]c2ccccc2c1C(=O)CN1CCCC(C)C1 (stereo not drawn), CC(=O)Nc1ccc(NC(=O)CN2CCCC(C)C2)c(Cl)c1 (stereo not drawn) is lower in “activity change, negative = active” value: 0.916% for the first, -3.9% for the second.

Compared with Cc1cc[n+](C2CCCCC2)cc1, N#Cc1ccc[n+](CC(=O)c2ccc(O)c(O)c2)c1 is higher in “activity change, negative = active” value: -7.91% for the first, -0.287% for the second.
